In PubChem BioAssay (NCATS):
Records with an inconclusive call do not appear. Activity calls are given as the source filed them. Unless noted, calls come from the whole dose curve; as a rule, active = well fitted curve in the direction sought with a large enough effect; inconclusive = small, poorly fitted or top-dose-only effect, or another doubt; inactive = no such curve, though single readings can be large; an effect the other way counts as inactive or inconclusive.

Assays:
[1] = biological target: Lysosomal acid glucosylceramidase (Homo sapiens) (UniProt P04062); test: Glucocerebrosidase-p2 (AID 348; in the data active = potency below about 10 µM; note: potency is the fitted concentration of half-maximal effect); settings: purified GBA, blue fluorogenic substrate, 40 min
Lysosomal acid glucosylceramidase (Homo sapiens), sequence (P04062 whole entry, looked up): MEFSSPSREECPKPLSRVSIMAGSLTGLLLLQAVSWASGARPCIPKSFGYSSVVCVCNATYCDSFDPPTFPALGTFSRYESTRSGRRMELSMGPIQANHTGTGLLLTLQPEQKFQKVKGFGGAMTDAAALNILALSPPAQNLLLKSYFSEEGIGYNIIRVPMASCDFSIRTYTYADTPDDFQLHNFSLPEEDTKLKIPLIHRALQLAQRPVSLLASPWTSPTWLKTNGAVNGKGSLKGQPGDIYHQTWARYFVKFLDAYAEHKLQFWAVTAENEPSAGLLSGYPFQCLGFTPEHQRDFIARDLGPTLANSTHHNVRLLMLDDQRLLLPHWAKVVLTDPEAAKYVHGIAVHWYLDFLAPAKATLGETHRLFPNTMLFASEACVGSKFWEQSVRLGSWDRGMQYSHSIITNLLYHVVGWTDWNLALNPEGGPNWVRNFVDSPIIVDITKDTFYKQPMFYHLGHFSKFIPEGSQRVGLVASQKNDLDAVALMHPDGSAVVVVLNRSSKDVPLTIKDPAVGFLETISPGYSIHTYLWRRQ
Method in brief: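 Normal human glucocerebrosidase (0.2 nM) with blue fluorogenic substrate (80 uM final) in citrate/phosphate pH 5.9 with 10mM sodium taurocholate, 0.01% tween-20; 40 min RT, NaOH/glycine stop; fluorescence Ex 365/Em 440; AC50 from a titration from 0.6 nM upwards.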

[2] = AP1 Signaling Pathway (AID 357; active = well fitted curve in either direction with a large enough effect, not every such curve was filed as active;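 note: ME-180 reporter cells stimulated with EGF at its EC50 level; % is set by controls: 0 for no effect and ±100 for the full control effect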); settings: ME-180 AP-1-bla reporter, EGF-induced, beta-lactamase ratio, 5 h; at 7.69 µM (top of the series) unless noted
Method in brief: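 Titration-series screen for positive or negative modulators of EC50 EGF-induced signaling in ME-180 cells carrying an AP-1-driven beta-lactamase reporter. After 5 hours at 37 degrees Celsius, CCF4 460nm/530nm emission ratio gave %Activity; AC50 values derived.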

[3] = biological target: Cytochrome P450 1A2 (Homo sapiens) (UniProt P05177); test: p450-cyp1a2 (AID 410; calls by dose curve; note: potency is the fitted concentration of half-maximal effect); settings: recombinant CYP1A2, luciferin-ME demethylation, luminescence; series mostly up to 57 µM
Cytochrome P450 1A2 (Homo sapiens), sequence (P05177 whole entry, looked up): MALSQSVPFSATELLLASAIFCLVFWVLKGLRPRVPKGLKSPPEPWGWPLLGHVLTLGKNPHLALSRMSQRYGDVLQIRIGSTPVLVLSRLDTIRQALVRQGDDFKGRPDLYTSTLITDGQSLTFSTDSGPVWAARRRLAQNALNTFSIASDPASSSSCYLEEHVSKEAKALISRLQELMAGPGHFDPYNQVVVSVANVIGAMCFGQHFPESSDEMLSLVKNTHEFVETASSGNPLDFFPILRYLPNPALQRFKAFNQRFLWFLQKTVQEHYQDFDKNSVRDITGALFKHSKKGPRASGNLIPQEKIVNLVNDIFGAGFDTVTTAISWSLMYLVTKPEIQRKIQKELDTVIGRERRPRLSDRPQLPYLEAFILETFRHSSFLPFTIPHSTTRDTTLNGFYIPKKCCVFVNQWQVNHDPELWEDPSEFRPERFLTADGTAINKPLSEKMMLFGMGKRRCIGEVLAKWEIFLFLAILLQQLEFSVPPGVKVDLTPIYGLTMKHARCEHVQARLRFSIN
Method in brief: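 Luminescent demethylation readout: Luciferin-ME (100uM, equal to Km) turned over by 20nM CYP1A2 for 60 min at room temperature after NADPH regeneration addition, following 10 min compound preincubation. Normalization used 57 uM furafylline as full inhibition.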

[4] = NFAT Signaling Pathway (AID 444; active = well fitted curve in either direction with a large enough effect, not every such curve was filed as active;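 note: carbachol stimulus at about its EC50 of 1 µM final; % is set by controls: 0 for no effect and ±100 for the full control effect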); settings: Jurkat NFAT-bla M1, carbachol, beta-lactamase ratio, 5 h; at 7.69 µM (top of the series) unless noted
Method in brief: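 Read-out: CCF4 FRET ratio (460 nm/530 nm) after 1 h RT dye loading, used for %activity and AC50 from titration series. Cells: Jurkat NFAT-β-lactamase/M1 line, treated with compound plus 1 uM carbachol for 5 h, 37 °C.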

[5] = Stat Signaling Pathway (AID 446; active = well fitted curve in either direction with a large enough effect, not every such curve was filed as active;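 note: ME-180 cervical cancer cells given 40 pM IL-6 alongside compound; SIE-controlled beta-lactamase reporter measured as 460/530 nm FRET emission ratio; % is set by controls: 0 for no effect and ±100 for the full control effect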); settings: ME-180 (cervical carcinoma) SIE beta-lactamase reporter, IL-6 stimulated, 5 h; at 7.69 µM (top of the series) unless noted
Method in brief: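 Emission at 460 and 530 nm (excitation 405 nm) reports SIE-controlled beta-lactamase in ME-180 cells. Cells received compound with 40 pM IL-6 for 5 hrs at 37 C; data scaled between 300 pM IL-6 and 125 nM JAK-inhibitor controls.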

[6] = biological target: Glucocorticoid receptor (Homo sapiens) (UniProt P04150); test: GR-GFP Redistribution (AID 450;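 active = compounds whose dose series gives a full or clear partial fitted curve of increased nuclear translocation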; note: potency is the fitted concentration of half-maximal effect); settings: U2OS GR-GFP nuclear translocation, laser cytometry, 2 h
Glucocorticoid receptor (Homo sapiens), sequence (P04150 whole entry, looked up, the tested form may be a part): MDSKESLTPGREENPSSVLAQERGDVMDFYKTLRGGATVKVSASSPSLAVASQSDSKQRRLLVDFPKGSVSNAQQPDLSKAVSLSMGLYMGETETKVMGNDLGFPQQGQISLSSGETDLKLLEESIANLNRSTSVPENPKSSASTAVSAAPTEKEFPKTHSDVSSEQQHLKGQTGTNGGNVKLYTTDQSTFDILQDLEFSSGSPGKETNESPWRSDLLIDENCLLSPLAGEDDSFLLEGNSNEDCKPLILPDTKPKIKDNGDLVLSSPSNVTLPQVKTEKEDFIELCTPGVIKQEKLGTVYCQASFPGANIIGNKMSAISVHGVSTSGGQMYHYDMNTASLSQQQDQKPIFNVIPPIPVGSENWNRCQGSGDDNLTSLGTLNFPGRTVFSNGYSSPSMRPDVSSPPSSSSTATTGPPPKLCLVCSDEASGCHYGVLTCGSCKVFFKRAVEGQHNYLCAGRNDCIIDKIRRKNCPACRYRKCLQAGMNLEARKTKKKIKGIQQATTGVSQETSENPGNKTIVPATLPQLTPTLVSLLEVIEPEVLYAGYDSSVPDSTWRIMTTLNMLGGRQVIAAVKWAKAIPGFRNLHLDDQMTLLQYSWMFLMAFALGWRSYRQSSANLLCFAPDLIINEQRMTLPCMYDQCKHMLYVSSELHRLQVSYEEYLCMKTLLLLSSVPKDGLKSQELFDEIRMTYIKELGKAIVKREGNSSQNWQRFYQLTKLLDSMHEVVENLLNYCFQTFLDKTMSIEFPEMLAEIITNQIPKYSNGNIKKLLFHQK

[7] = biological target: Glucocorticoid receptor (Homo sapiens) (UniProt P04150); test: GR-EFC Redistribution (AID 451; calls by dose curve; note: potency is the fitted concentration of half-maximal effect); settings: CHO-K1 GR-EFC translocation, beta-gal luminescence, 2 h
Method in brief: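 Translocation of GR-ED fusion to nuclear EA restores b-gal, read by luminescence after 1 h room-temperature detection. Engineered CHO-K1 biosensor cells, 1,000/well, exposed 2 h at 37 C to titrations up to 46 uM final.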

[8] = biological target: Mitogen-activated protein kinase 10 (Mus musculus) (UniProt Q61831); test: JNK3 AlphaScreen Assay (AID 530; active = well fitted curve in either direction with a large enough effect, not every such curve was filed as active;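 note: kinase came from lysate of stimulated human HepG2 cells; signal reports phosphorylation of biotinylated GST-cJun 1-79 at Ser73 with 10 µM ATP; % is set by controls: 0 for no effect and ±100 for the full control effect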); settings: JNK3 lysate, c-Jun phosphorylation; series mostly up to 57.1 µM
Method in brief: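 qHTS titrations with 15 min compound pre-incubation before adding ATP (10 uM final). Read-out: AlphaScreen of Ser73-phosphorylated biotin-GST-cJun using HepG2 lysate JNK3 activated by IL-1β and TNFα.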

[9] = biological target: 3',5'-cyclic-AMP phosphodiesterase 4B (Homo sapiens) (UniProt Q07343); test: qHTS Assay for Inhibitors of PDE-IV (AID 607; active = well fitted activation curve with a large enough effect in the main read-out, with a control signal flat, not every such curve was filed as active; note: % of control where 0% means no effect); settings: HEK293 ACTOne CNG channel cells, membrane potential fluorescence; series mostly up to 22.9 µM
3',5'-cyclic-AMP phosphodiesterase 4B (Homo sapiens), sequence (Q07343 whole entry, looked up): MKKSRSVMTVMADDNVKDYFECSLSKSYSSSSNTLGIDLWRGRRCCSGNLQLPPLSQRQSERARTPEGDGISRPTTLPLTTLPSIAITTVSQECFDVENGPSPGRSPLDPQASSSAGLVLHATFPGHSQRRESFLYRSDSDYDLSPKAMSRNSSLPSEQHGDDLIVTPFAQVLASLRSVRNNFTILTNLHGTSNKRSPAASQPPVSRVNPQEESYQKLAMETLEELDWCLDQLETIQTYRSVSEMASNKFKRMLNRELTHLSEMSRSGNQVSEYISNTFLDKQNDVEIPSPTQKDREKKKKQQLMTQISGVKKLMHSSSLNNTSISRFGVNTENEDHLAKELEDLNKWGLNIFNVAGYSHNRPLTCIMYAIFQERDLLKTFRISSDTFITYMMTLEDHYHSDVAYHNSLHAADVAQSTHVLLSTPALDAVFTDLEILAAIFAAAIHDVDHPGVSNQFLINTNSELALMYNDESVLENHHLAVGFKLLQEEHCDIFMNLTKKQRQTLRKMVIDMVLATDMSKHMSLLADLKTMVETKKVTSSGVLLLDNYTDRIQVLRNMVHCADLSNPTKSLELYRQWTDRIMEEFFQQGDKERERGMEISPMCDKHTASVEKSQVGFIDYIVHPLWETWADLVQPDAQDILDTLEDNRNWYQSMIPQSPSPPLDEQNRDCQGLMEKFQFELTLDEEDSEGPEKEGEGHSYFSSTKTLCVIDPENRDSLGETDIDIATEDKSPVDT
Method in brief: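 The readout is membrane depolarisation from a cAMP-sensing CNG channel, detected with a potential dye at ex 535/em 590. Cells were HEK293-derived (endogenous PDE-IV) at 1000 cells/well, titrated up to 22.9 uM final.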

[10] = biological target: Cytochrome P450 2C9 (Homo sapiens) (UniProt P11712); test: qHTS Assay for Inhibitors and Substrates of Cytochrome P450 2C9 (AID 883); settings: recombinant CYP2C9, luciferin-H luminescence, 60 min; series mostly up to 57.1 µM; note: % is set by controls: 0 for no effect and ±100 for the full control effect; nearly all actives have a fitted effect of over 60% in size
Method in brief: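 Inhibition of CYP2C9 is scored as loss of luminescence, with 57uM sulphaphenazole defining 100% inhibition. Substrate Luciferin-H is used at 100uM, equal to its KM; enzyme at 10nM in 25mM KPO4, 60 min at 37C with NADPH regeneration.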

[11] = biological target: Cytochrome P450 3A4 (Homo sapiens) (UniProt P08684); test: qHTS Assay for Activators of Cytochrome P450 3A4 (AID 885); settings: recombinant CYP3A4, Luciferin-PPXE luminescence, 60 min; series mostly up to 57.1 µM; note: nearly all actives have a fitted effect of over 65% in size
Cytochrome P450 3A4 (Homo sapiens), sequence (P08684 whole entry, looked up): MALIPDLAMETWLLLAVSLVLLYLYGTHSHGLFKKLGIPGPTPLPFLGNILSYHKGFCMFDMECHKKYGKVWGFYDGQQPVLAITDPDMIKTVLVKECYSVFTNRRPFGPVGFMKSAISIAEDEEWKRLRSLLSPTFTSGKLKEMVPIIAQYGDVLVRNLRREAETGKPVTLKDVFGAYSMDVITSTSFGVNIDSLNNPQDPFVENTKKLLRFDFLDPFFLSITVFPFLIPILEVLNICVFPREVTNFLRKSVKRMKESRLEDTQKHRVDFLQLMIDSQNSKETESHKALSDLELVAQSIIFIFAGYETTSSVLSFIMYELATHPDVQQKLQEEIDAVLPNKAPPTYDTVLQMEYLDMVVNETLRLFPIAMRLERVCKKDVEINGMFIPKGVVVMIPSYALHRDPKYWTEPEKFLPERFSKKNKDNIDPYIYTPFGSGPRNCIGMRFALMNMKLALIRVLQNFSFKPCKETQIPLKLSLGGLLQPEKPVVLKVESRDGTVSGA
Method in brief: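 Activators are scored by enhanced luminescence from CYP3A4 conversion of luciferin-PPXE (25uM, equal to KM) to luciferin, after 60 min at RT with an NADPH-regenerating system.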

[12] = biological target: Cytochrome P450 2C19 (Homo sapiens) (UniProt P33261); test: qHTS Assay for Inhibitors and Substrates of Cytochrome P450 2C19 (AID 899); settings: recombinant CYP2C19, luciferin-H EGE luminescence; series mostly up to 57.1 µM; note: potency is the fitted concentration of half-maximal effect; nearly all actives have a fitted effect of over 60% in size
Cytochrome P450 2C19 (Homo sapiens), sequence (P33261 whole entry, looked up): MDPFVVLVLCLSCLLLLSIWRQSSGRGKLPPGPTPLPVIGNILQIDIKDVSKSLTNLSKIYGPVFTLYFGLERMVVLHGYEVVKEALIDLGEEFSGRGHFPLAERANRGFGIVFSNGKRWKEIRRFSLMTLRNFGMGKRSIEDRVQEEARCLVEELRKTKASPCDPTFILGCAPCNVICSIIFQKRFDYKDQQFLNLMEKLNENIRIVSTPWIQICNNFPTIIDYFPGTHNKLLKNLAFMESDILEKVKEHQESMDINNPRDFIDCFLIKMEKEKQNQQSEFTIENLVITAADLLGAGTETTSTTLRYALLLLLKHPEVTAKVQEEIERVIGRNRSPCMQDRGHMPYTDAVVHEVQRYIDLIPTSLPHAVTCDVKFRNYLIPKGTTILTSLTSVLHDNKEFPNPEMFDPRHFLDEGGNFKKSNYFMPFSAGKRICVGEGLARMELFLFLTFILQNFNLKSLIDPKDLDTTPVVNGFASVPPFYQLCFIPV
Method in brief: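 5nM enzyme + 10uM Luciferin-H EGE (=KM), 50mM KPO4; cpd pin-transferred, 10 min 37C; NADPH regen, 60 min 37C; stopped w/ luciferin detection reagent, 20 min; luminescence. Normalized to 57uM ketoconazole (AC100).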

[13] = qHTS Assay for Lipid Storage Modulators (AID 1519; calls by dose curve); settings: Drosophila S3 cells, BODIPY lipid droplet/cell ratio, laser cytometry, cells loaded with oleic acid; for activity change, negative = inhibition: at 57.5 µM (top of the series)
Method in brief: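 Cells seeded at 5,000 per well were treated with compounds over a concentration series and loaded with oleic acid (400 uM, as added). Lipid droplet fluorescence (488 nm excitation, 500-530 nm channel) was read by laser-scanning cytometry and normalized to 20 uM Triacsin C.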

[14] = biological target: Dual specificity protein kinase CLK4 (Homo sapiens) (UniProt Q9HAZ1); test: qHTS Assay for Inhibitors of CDC-like Kinase 4 (Kinase-Glo Assay) (AID 1770); settings: recombinant Clk4, Kinase-Glo ATP depletion luminescence; series mostly up to 66.7 µM; note: nearly all actives have a fitted effect of over 65% in size; note: potency is the fitted concentration of half-maximal effect
Dual specificity protein kinase CLK4 (Homo sapiens), sequence (Q9HAZ1 whole entry, looked up): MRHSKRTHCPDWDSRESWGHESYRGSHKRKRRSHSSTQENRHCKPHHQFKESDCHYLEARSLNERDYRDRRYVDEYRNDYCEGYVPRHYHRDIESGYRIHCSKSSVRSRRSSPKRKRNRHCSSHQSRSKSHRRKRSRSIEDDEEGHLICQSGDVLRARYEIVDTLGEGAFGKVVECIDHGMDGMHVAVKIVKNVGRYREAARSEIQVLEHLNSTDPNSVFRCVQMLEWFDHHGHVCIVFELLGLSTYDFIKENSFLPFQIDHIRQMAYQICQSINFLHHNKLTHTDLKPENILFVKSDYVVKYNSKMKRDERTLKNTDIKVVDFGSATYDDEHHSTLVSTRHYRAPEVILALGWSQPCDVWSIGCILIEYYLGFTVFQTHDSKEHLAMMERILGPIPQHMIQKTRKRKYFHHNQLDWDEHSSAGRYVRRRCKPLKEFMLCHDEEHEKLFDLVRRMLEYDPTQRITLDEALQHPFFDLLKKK
Method in brief: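 Inhibition was judged from remaining ATP, measured by Ultra-Glo luciferase bioluminescence after Clk4 (25 nM) had acted on RS peptide at 1 uM ATP for 4.5 hours, room temperature.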

[15] = biological target: Dual specificity protein kinase CLK4 (Homo sapiens) (UniProt Q9HAZ1); test: qHTS Assay for Inhibitors of CDC-like Kinase 4 (ADP-Glo Assay) (AID 1771); settings: recombinant CLK4, ADP-Glo luminescence; series mostly up to 80 µM; note: nearly all actives have a fitted effect of over 70% in size; note: potency is the fitted concentration of half-maximal effect
Method in brief: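 ADP production was read by ADP-Glo luminescence after residual ATP depletion, following 1 h room-temperature reaction of 25 nM Clk4, 1 uM ATP and 100 uM RS peptide with MgCl2, EGTA, DTT and Triton X-100.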

[16] = biological target: Dual specificity protein kinase CLK4 (Homo sapiens) (UniProt Q9HAZ1); test: qHTS Assay for Inhibitors of CDC-like Kinase 4 (ADP-FP Assay) (AID 1795); settings: Transcreener ADP fluorescence polarization; series mostly up to 50 µM; note: nearly all actives have a fitted effect of over 60% in size; note: potency is the fitted concentration of half-maximal effect
Method in brief: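 Inhibition of ADP formation by 6.25 nM Clk4 is measured using 1 uM ATP and 100 uM RS repeat peptide over one hour. Produced ADP displaces a fluorescent tracer from antibody, lowering polarization.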

[17] = Primary qHTS for small molecule stabilizers of the endoplasmic reticulum resident proteome: Secreted ER Calcium Modulated Protein (SERCaMP) assay (AID 1508630); settings: SH-SY5Y GLuc-SERCaMP (Gaussia luciferase released on ER calcium loss) secretion, thapsigargin, luminescence; series mostly up to 38.4 µM; note: % is set by controls: 0 for no effect and ±100 for the full control effect
Method in brief: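 The SH-SY5Y reporter protocol was run at 3 concentrations up to 38.3 uM (primary) or 11 concentrations (follow-up): 16 h compound, 100 nM thapsigargin for 4 h, then extracellular luciferase luminescence.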

[18] = biological target: Ubiquitin carboxyl-terminal hydrolase 1 (Homo sapiens) (UniProt O94782); test: Inhibitors of USP1/UAF1: Pilot qHTS (AID 504865); settings: purified USP1/UAF1, Ub-rhodamine cleavage fluorescence; series mostly up to 54.9 µM;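 note: rhodamine fluorescence freed from ubiquitin-rhodamine substrate followed over time; top concentration of the series differs between compounds; % is set by controls: 0 for no effect and ±100 for the full control effect; nearly all actives have a fitted effect of over 35% in size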
Ubiquitin carboxyl-terminal hydrolase 1 (Homo sapiens), sequence (O94782 whole entry, looked up): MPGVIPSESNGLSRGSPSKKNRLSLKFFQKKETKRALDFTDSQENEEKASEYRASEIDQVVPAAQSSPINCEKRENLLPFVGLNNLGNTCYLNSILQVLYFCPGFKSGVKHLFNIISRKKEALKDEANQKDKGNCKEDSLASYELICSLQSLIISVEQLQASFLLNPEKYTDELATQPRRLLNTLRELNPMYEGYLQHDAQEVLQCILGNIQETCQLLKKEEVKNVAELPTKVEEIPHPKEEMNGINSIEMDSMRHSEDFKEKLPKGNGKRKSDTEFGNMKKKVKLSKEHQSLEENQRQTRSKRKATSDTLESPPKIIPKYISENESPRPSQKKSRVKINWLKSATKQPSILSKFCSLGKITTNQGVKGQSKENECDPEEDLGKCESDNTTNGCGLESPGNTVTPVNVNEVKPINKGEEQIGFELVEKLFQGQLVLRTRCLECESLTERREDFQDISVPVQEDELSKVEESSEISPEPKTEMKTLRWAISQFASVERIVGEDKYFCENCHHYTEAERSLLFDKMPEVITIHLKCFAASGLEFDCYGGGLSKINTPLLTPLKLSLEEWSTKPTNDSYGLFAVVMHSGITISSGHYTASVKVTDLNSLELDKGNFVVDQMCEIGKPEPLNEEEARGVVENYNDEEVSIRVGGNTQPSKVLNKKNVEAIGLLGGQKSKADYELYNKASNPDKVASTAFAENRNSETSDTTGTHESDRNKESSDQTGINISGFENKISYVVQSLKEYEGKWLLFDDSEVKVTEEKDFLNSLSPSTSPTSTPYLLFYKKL
Method in brief: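 Kinetic fluorescence assay: 1nM USP1/UAF1, 15 min compound preincubation, then 150nM Ub-Rho; 480/540 nm.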

[19] = measured here: cell count channel max response
[20] = measured here: lipid channel max response

**Q.** With `CN(C)c1ccc(-c2cc(Nc3ccc(F)cc3)ncn2)cc1` as the compound, how does the Potency [1] read?
**A.** The Potency was > 11.4 µM (inactive).

**Q.** What about the activity change, negative = inhibition [2] of the same compound?
**A.** The activity change, negative = inhibition was -18.2% (inactive).

**Q.** And the Potency [3]?
**A.** Its Potency is 0.398 µM (active).

**Q.** And the activity change, negative = inhibition [4]?
**A.** The activity change, negative = inhibition was -8.8% (inactive).

**Q.** And the activity, negative = inhibition [5]?
**A.** Its activity, negative = inhibition is -12% (inactive).

**Q.** And the Potency [6]?
**A.** Its Potency is > 46 µM (inactive).

**Q.** What about the Potency [7] of the same compound?
**A.** The Potency was > 46 µM (inactive).

**Q.** And the outcome [8]?
**A.** The outcome was “inactive”.

**Q.** And the Potency [9]?
**A.** Its Potency is “inactive”.

**Q.** What about the activity change, negative = inhibition [10] of the same compound?
**A.** The activity change, negative = inhibition was 8.7% [at 2.29 µM] (inactive).

**Q.** And the Potency [11]?
**A.** The Potency was “inactive”.

**Q.** What about the Potency [12] of the same compound?
**A.** The Potency was 2 µM (active).

**Q.** And the activity change, negative = inhibition [13]?
**A.** The activity change, negative = inhibition was 8.67% (inactive).

**Q.** And the max response [13, 19]?
**A.** Its max response is -11.3%.

**Q.** And the max response [13, 20]?
**A.** Its max response is -0.85%.

**Q.** And the Potency [14]?
**A.** Its Potency is 11.2 µM (active).

**Q.** What about the Potency [15] of the same compound?
**A.** Its Potency is 14.1 µM (active).

**Q.** And the Potency [16]?
**A.** The Potency was “inactive”.

**Q.** And the Potency [17]?
**A.** Its Potency is “inactive”.

**Q.** What does the source list for `COc1ccc(Oc2ncc3nc(-c4cn(C)c5ccccc45)c(=O)n(C4CC4)c3n2)cc1`?
**A.** Potency [1]: > 11.4 µM (inactive); activity change, negative = inhibition [2]: -4.88% (inactive); Potency [3]: 12.6 µM (active); activity change, negative = inhibition [4]: 9.91% (inactive); activity, negative = inhibition [5]: 19% (inactive); Potency [7]: > 46 µM (inactive); outcome [8]: inactive; Potency [9]: inactive; Potency [11]: inactive; activity change, negative = inhibition [13]: 2.32% (inactive); max response [13, 19]: 3.6%; max response [13, 20]: 3.07%; Potency [14]: inactive; Potency [15]: inactive; Potency [16]: inactive; Potency [18]: inactive; Potency [17]: inactive

**Q.** For `Cc1noc(C)c1-c1ccc2ncnc(N(C)C)c2c1`, which Potency [1] is on record?
**A.** Its Potency is > 11.4 µM (inactive).

**Q.** And the activity change, negative = inhibition [2]?
**A.** Its activity change, negative = inhibition is -2.75% (inactive).

**Q.** And the Potency [3]?
**A.** The Potency was 0.631 µM (active).

**Q.** What about the activity, negative = inhibition [5] of the same compound?
**A.** The activity, negative = inhibition was -14.9% (inactive).

**Q.** What about the Potency [6] of the same compound?
**A.** The Potency was > 46 µM (inactive).

**Q.** And the Potency [7]?
**A.** Its Potency is > 46 µM (inactive).

**Q.** And the outcome [8]?
**A.** The outcome was “inactive”.

**Q.** And the Potency [9]?
**A.** Its Potency is “inactive”.

**Q.** And the activity change, negative = inhibition [13]?
**A.** The activity change, negative = inhibition was 3.59% (inactive).

**Q.** And the max response [13, 19]?
**A.** Its max response is 19%.

**Q.** And the max response [13, 20]?
**A.** The max response was 20.5%.

**Q.** What about the Potency [14] of the same compound?
**A.** The Potency was 7.08 µM (active).

**Q.** What about the Potency [15] of the same compound?
**A.** Its Potency is 4.47 µM (active).

**Q.** And the Potency [16]?
**A.** Its Potency is 2 µM (active).

**Q.** And the Potency [18]?
**A.** Its Potency is “inactive”.

**Q.** What about the Potency [17] of the same compound?
**A.** The Potency was “inactive”.
